The supplement of paper PMC10338343
± gives the standard deviation. The full ranking holds about 8,200 sequences; the median of “pre-steady-state target cleavage rate” is about 0.024, and the highest 2% start at about 1.3. The sample as a whole holds a higher share of the highest values than the screen did.

Tested on: MIWI (PIWIL1) piRISC loaded with L1MC piRNA (30 nt)
Experiment: pre-steady-state target cleavage rate (min^-1); MIWI and MILI are mouse PIWI proteins and EfPiwi is from a freshwater sponge; tags in brackets are library labels; higher = faster piRNA-guided slicing of the target
Conditions: guide: L1MC piRNA 5'p-UAACUAAAUACUAUGCAAGCUGUAGGUCCU
Procedure: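 Cleave-'n-Seq: a library of target RNAs (target site embedded in constant flanks, ACAGCATTCCGCGTTAGTGATATCCG... 5' flank; DNA-blocked outside the site) at 0.1 nM was incubated with 1 nM active mouse MILI or MIWI piRISC (synthetic 5'-monophosphorylated piRNA guide) with or without 500 nM mouse GTSF1 at 33 °C for 1 min to 16 h. Uncleaved targets were sequenced and normalised to non-target controls, and the pooled three trials were fitted to a burst-and-steady-state model to give the pre-steady-state cleavage rate (min^-1; k3 is constrained to at most 1e-4). Sequence is the target site only; target names encode pairing extent (gX:gY) and contiguous / 1-mismatch / 2-mismatch / bulge geometry. Fits with R² ≤ 0 are excluded.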

[1] = auxiliary factor: 500 nM mouse GTSF1
[2] = auxiliary factor: none (no GTSF1)

| Sequence | pre-steady-state target cleavage rate [1] | pre-steady-state target cleavage rate [2] |
| --- | --- | --- |
| UCCACCCUACAGCUUGCAUAGUAUUUAGUUA | 0.831 ± 0.055 | 0.0575 ± 0.012 |
| UCCUCCUACAGCUUGCAUAGUUAUUAGAAA | 0.0862 ± 0.022 |  |
| UCCUGCUACAGCUACCAUAGUAUUUAGUUA | 0.337 ± 0.032 |  |
| UCCUGCUUGUGCUUGCAUAGUAUUUACAAA | 0.0637 ± 0.014 | 0.00366 ± 0.0024 |
| UCCACGUACAGCUUGGAUAGUAUUUAGUUA | 1.14 ± 0.065 | 0.0509 ± 0.0081 |
| UGGACUCUACAGCUUGCAUAGUAUUUAGUUA | 1.4 ± 0.066 | 0.0856 ± 0.017 |
| UGGACCUACAGCUUGCAUACUUUUUAGUUA | 0.0337 ± 0.0046 | 0.00745 ± 0.0014 |
| UCGACCUACAGCUUGCAUAGUAUUUAGUUUA | 1.27 ± 0.058 | 0.0631 ± 0.0099 |
| UCCUGGAUGUCGAACGUAUGAUUUUAGUUA | < 0.0001 |  |
| UGGACCUACAGCUUGCAAUGUAUUUACAAA | 0.0217 ± 0.0068 |  |
| UCGACCUACUGCUUGCAUACUAUUUAGUUA | 0.345 ± 0.014 | 0.0294 ± 0.0065 |
| UGACCUACAGCUUGCAUAGUAUUUAGUUA | 1.57 ± 0.061 | 0.0842 ± 0.016 |
| UCCUGGAUGUCCUUGCAUAGUAUAUUAGUUA | 0.025 ± 0.0089 |  |
| UGGACCUACAGCUAGCAUAGUAUUUAGUAA | 1.08 ± 0.065 | 0.016 ± 0.0033 |
| UCGACCUACAGCUUGCAUAGUAUUAUGUAA | 0.228 ± 0.057 |  |
| AGGACCUACGGCUUGCAUAGUAUUUAGUUA | 1.27 ± 0.077 | 0.0872 ± 0.017 |
| UCGACCUACAGCUUGCAUAGUAGUUUAGUUA | 0.574 ± 0.031 | 0.0134 ± 0.0039 |
| AGGACCAACUGCUUGCAUAGUAUUUAGUUA | 1.22 ± 0.056 | 0.0799 ± 0.014 |
| UCCUGGAUGAGCUAGCAUAGUAUUUAGAAA | 0.124 ± 0.029 |  |
| UCGACCUACAGCAAGCAUAGUAUUUAGUAA | 0.818 ± 0.066 | 0.00275 ± 0.0026 |
| AGGACCUACAGCUUGCUUAGUAUUUAGUUA | 1.43 ± 0.071 | 0.066 ± 0.015 |

| Sequence | pre-steady-state target cleavage rate [1] | pre-steady-state target cleavage rate [2] |
| --- | --- | --- |
| UGGACGAUCAGCUUGCAUAGUAUUUAGAAA | 0.499 ± 0.048 | 0.0141 ± 0.0042 |
| UCCACCUACAGCUUUGCAUAGUAUUUAGUUA | 0.885 ± 0.054 | 0.0278 ± 0.0062 |
| UCCUGGAACAGCUUGCAUAGUAUUUUAGUUA | 0.875 ± 0.046 | 0.0159 ± 0.003 |
| UCGCACCUACAGCUUGCAUAGUAUUUAGUUA | 1.06 ± 0.13 | 0.0648 ± 0.015 |
| UCCUCCUACACCUAGCAUAGUAUUUAGUUA | 0.657 ± 0.057 | 0.0111 ± 0.0022 |
| UCGAUCUACAGCUUGCAUAGUAUUUAGUUA | 1.61 ± 0.05 | 0.072 ± 0.013 |
| UGGACCUACAGCAAGCAUAGUAUUUACAAA | 0.273 ± 0.051 |  |
| UCCUGGUACAGCUAGCAUAGUAAUUAGUUA | 0.379 ± 0.053 | 0.00998 ± 0.0037 |
| UCCUCCUAGCAGCUUGCAUAGUAUUUAGUUA | 1.12 ± 0.046 | 0.0448 ± 0.0093 |
| UCGACCUACAUCUUGCAUAGUAUUUAGUUA | 1.61 ± 0.043 | 0.077 ± 0.014 |
| UCCUGGAAGUCCUUGCAUAGUAUUUAGUUA | 0.175 ± 0.02 | 0.0104 ± 0.0031 |
| UCCUGGUACAGCUUGCAUAGUUUUUAGAUA | 0.136 ± 0.043 | 0.00988 ± 0.0027 |
| UCGACCUACAGCUUCGCAUAGUAUUUAGUUA | 1.33 ± 0.07 | 0.0168 ± 0.004 |
| UCCUGGAACAGCUUGCAUAGUAUUAUCUUA | 0.141 ± 0.028 | 0.00408 ± 0.0029 |
| UCCUGGAACAGCUUCAUAGUAUUUAGUUA | 0.95 ± 0.051 | 0.00772 ± 0.0027 |
| UCGACCUACAGGCUUGCAUAGUAUUUAGUUA | 1.07 ± 0.045 | 0.07 ± 0.011 |
| UCCUCCUACAGCUUGCUUAGUAUUUAGUUA | 1.28 ± 0.06 | 0.0241 ± 0.0053 |
| AGGACCAUCAGCUUGCAUAGUAUUUAGUUA | 1.3 ± 0.048 | 0.0926 ± 0.017 |
| AGGACCUACUGCUUCCAUAGUAUUUAGUUA | 0.069 ± 0.011 | 0.00657 ± 0.0012 |
| AGGACCUACUGCAUGCAUAGUAUUUAGUUA | 1.3 ± 0.06 | 0.0566 ± 0.01 |
| UCGACCUACAGCUUUGCAUAGUAUUUAGUUA | 1.4 ± 0.061 | 0.0371 ± 0.0078 |

| Sequence | pre-steady-state target cleavage rate [1] | pre-steady-state target cleavage rate [2] |
| --- | --- | --- |
| UCCUGGAACAGCUUGCAUAGUAAUUACAAA | 0.129 ± 0.038 |  |
| UGAACCUACAGCUUGCAUAGUAUUUAGUUA | 1.63 ± 0.068 | 0.0751 ± 0.015 |
| UCCACCUUCAGCUUGCUUAGUAUUUAGUUA | 1.16 ± 0.037 | 0.0231 ± 0.005 |
| UCGACCUACAGCUUGCAUAGUAUUAUAGUUA | 1.32 ± 0.076 | 0.0387 ± 0.007 |
| UCCUGGAUGAGCUUGCAUAGUAAUUAGAUA | 0.136 ± 0.034 | 0.00679 ± 0.0036 |
| UCCUGGAUGAGCUUGCAUAGUAUUUUCUAA | 0.222 ± 0.052 |  |
| UCCUCCUACAGCAUGGAUAGUAUUUAGUUA | 1.38 ± 0.067 | 0.0219 ± 0.0037 |
| UCCACCUACAUCUUGCAUAGUAUUUAGUUA | 0.85 ± 0.036 | 0.0567 ± 0.0096 |
| UCCUCCUUCAGCUUGCAUAGUAUUUAGUAA | 0.717 ± 0.04 | 0.0202 ± 0.0041 |
| UCCACCUACACCUUGCAUAGUAUUUACAAA | 0.309 ± 0.053 | 0.00355 ± 0.0022 |
| UCCUGGUUCAGCAUGCAUAGUAUUUAGUUA | 0.93 ± 0.036 | 0.0172 ± 0.0043 |
| ACGACCAACAGCUUGCAUAGUAUUUAGUUA | 1.64 ± 0.055 | 0.0972 ± 0.018 |
| UCGACCUACAGCUUGCUAGUAUUUAGUUA | 0.219 ± 0.061 |  |
| UCCUGCUACAGCUAGCAUAGUAUUUUCAAA | 0.0744 ± 0.023 |  |
| UCCUGGUAUAGCUUGCAUAGUAUUUAGUUA | 1.02 ± 0.043 | 0.0597 ± 0.012 |
| UCGACCAACAGCUUGCAAAGUAUUUAGUUA | 1.29 ± 0.043 | 0.0448 ± 0.01 |
| UGGAGCUACUGCUUGCAUAGUAUUUAGUUA | 1.09 ± 0.055 | 0.0621 ± 0.0085 |
| UGGACCUACAGCUUUCAUAGUAUUUAGUUA | 0.593 ± 0.032 | 0.0286 ± 0.0052 |
| UGGACCAACAGCUAGCAUAGUAUUUAGUUA | 1.36 ± 0.059 | 0.0347 ± 0.0073 |
| UCCUCUCUACAGCUUGCAUAGUAUUUAGUUA | 0.797 ± 0.038 | 0.0529 ± 0.0081 |
